Results filed as inconclusive are left out. Active and inactive are the calls of the source. The call rests on the fitted dose curve; in most records, active means well fitted inhibition curve with a large enough effect; inconclusive means small, poorly fitted or top-dose-only effect; inactive means flat fitted curve, though single readings scatter.
Test: P-glycoprotein substrates identified in KB-8-5-11 adenocarcinoma cell line, qHTS therapeutic library screen (AID 1346987); further: nearly all actives have a fitted effect of over 65% in size
Conditions: KB-8-5-11 (P-gp overexpressing) viability, CellTiter-Glo, 72 h; series mostly up to 44.5 µM; activity change, negative = cytotoxicity: at the top concentration
Outline: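 P-gp-mediated resistance screen: KB-8-5-11 cells treated 72 h with compounds in dose-response. CellTiter-Glo viability.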
On the % scale 0 is the no-effect control and ±100 the full control effect; potency means the concentration at half of the fitted maximal effect.

Row | Compound | activity change, negative = cytotoxicity | Potency | outcome
1 | CC1=CC2/C=C(\C)CC[C@@H](O)[C@@H](O)[C@@H]3O[C@@H]3C(=O)[C@]23C(=O)N[C@@H](CC(C)C)[C@@H]3[C@@H]1C (some centres not stated) | -5.48% [at 17.3 µM] (inactive) | – | –
2 | C[C@@H]1C(=O)O[C@H]2C[C@]34[C@H]5C[C@@H](C(C)(C)C)[C@]36[C@@H](OC(=O)[C@H]6O)O[C@]4(C(=O)O5)[C@]21O | 3.36% [at 17.3 µM] (inactive) | – | –
3 | NC(=O)Nc1cc(-c2cccc(F)c2)sc1C(=O)NC1CCCNC1 (configuration not stated) | – | 8.2 µM (active) | –
4 | C=C[C@H]1C(O[C@@H]2O[C@H](CO)[C@@H](O)[C@H](O)[C@H]2O)OC=C2C(=O)N3CCc4c([nH]c5ccccc45)[C@H]3C[C@H]21 (some centres not stated) | – | – | inactive [at 17.3 µM]
5 | CC1(C)CCCC2(C)C1CC(=O)C13CC(CCC12)C(O)(CO)C3 (configuration not stated) | -21.3% (inactive) | – | –
6 | CC(C)c1cc(CNc2nc(Nc3cc(C4CC4)[nH]n3)cc(N3CCN(C)CC3)n2)on1 | – | 5.8 µM (active) | –
7 | C[C@@H]1O[C@@H](O[C@H]2[C@H](O)[C@@H](O[C@@H]3O[C@H](CO)[C@@H](O)[C@H](O[C@@H]4O[C@H](CO)[C@@H](O)[C@H](O)[C@H]4O)[C@H]3O)[C@H](O[C@H]3CC[C@@]4(C)C(=CC[C@@H]5C4CC[C@@]4(C)C5C[C@@H]5OC6(CC[C@@](C)(CO[C@@H]7O[C@H](CO)[C@@H](O)[C@H](O)[C@H]7O)O6)[C@@H](C)[C@@H]54)C3)O[C@@H]2CO)[C@H](O)[C@H](O)[C@H]1O (some centres not stated) | 3.17% [at 9.29 µM] (inactive) | – | –
8 | COc1ccc2cc(C(C)C(=O)Oc3ccc(C(N)=S)cc3)ccc2c1 (configuration not stated) | 6.8% (inactive) | – | –
9 | CC1(C)[C@@H](O)CC[C@]2(C)[C@H]3CC=C4[C@@H]5C[C@](C)(C(=O)O)CC[C@]5(C)CC[C@@]4(C)[C@]3(C)CC[C@@H]12 | 4.73% (inactive) | – | –
10 | CC(=O)O[C@@H](CO[C@@H]1O[C@H](CO)[C@H](O)[C@H](O)[C@H]1O)[C@]1(C)C=C2CC[C@@H]3C(C)(C)[C@@H](O)CC[C@@]3(C)[C@@H]2CC1 | 3.01% [at 17.3 µM] (inactive) | – | –
11 | CNC(=S)NS(=O)(=O)c1cc(CCNC(=O)c2cc(Cl)ccc2OC)ccc1OC | 8.16% (inactive) | – | –
12 | COC1/C=C/C(C)(O)C(SCC(N)C(=O)O)CC(=O)OC(C)C(C)CC/C=C/1C (configuration not stated) | 6.14% [at 17.3 µM] (inactive) | – | –

— PubChem BioAssay (NCATS)
